PubChem BioAssay AID1159602 (The Scripps Research Institute Molecular Screening Center, 2016)
Among all 22,000 compounds or so, about 220 (1%) were called active. No stated cut-off is given here; in the data, active means inhibition above about 35%; inactive means the rest. The sample as a whole holds a higher share of actives than the screen did.

What follows are compounds tested against Mitogen-activated protein kinase kinase kinase 5 (Homo sapiens) (UniProt Q99683) (assay: ASK1 kinase inhibitors, primary screen, biochemical, AlphaScreen (AID 1159602;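 further: 0% = median of compound wells and 100% = no enzyme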)). Details: AlphaScreen MKK6 phosphorylation by ASK1, luminescence; at 7.44 µM; hits give high values.
Chain of Mitogen-activated protein kinase kinase kinase 5 (Homo sapiens) (Q99683 whole entry, looked up): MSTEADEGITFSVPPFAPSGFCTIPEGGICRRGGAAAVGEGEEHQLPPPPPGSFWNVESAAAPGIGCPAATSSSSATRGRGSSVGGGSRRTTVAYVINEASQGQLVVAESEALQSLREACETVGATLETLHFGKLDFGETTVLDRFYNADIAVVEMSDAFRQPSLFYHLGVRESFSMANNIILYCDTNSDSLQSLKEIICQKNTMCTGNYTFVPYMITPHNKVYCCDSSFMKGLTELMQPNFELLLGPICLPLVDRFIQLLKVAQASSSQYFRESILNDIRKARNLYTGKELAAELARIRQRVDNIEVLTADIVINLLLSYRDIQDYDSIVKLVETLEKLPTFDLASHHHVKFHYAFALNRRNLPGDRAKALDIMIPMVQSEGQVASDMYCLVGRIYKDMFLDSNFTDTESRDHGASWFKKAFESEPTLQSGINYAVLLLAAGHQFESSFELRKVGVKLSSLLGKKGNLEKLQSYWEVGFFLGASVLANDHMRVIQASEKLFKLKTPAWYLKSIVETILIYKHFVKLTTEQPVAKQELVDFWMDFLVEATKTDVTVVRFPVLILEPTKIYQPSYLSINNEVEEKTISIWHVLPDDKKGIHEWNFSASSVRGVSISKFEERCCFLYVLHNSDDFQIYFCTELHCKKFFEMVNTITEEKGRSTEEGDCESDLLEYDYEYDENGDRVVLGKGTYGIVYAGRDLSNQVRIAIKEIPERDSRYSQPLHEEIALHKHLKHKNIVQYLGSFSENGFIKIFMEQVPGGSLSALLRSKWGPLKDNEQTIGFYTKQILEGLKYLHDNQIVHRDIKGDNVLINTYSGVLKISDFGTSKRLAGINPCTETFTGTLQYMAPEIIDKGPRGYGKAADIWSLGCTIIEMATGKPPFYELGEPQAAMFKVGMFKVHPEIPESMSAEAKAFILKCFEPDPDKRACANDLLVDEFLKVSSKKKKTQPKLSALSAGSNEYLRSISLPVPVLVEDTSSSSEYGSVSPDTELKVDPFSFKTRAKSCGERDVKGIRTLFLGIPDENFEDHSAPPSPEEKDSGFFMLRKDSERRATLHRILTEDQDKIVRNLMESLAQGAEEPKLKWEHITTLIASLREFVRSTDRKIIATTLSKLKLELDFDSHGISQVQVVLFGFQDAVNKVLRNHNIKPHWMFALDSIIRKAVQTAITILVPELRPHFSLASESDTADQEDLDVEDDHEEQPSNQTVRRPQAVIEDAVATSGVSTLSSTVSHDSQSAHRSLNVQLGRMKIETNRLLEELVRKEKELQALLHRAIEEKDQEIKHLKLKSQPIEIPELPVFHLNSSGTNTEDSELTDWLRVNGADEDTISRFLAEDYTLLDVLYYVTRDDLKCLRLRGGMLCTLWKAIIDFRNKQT
With `COc1cc(Nc2nc(Nc3cccc(N(C)C)c3)nc3nc[nH]c23)cc(OC)c1OC` the inhibition was 27% (inactive). For `CCCNc1nc(N2CCCC(C(=O)N(CC)CC)C2)nc2c1ncn2Cc1ccc(C(F)(F)F)cc1` (stereo unspecified), the inhibition was 15.8% (inactive). With `CN1CCN(c2nc(C3COc4ccccc4O3)nc3ccc(-c4cn[nH]c4)cc23)CC1` (stereo unspecified) the inhibition was 41.7% (active). In the case of `CC(C)n1cnc2c(Nc3ccc(N4CCOCC4)cc3)nc(NC3CCC(O)CC3)nc21` (stereo unspecified), the inhibition is reported as 6.93% (inactive). With `CCN(CC)C(=O)C1CCCN(c2nccc(NCc3nc4ccccc4[nH]3)n2)C1` (stereo unspecified) the inhibition was 4.76% (inactive). For `O=C(NCCO)c1ccc2nc(NCCN3CCOCC3)sc2c1`, the inhibition was -9.95% (inactive). With `c1cc(-c2cncc(N3CCOCC3)c2)nc(Nc2ccc3c(c2)OCO3)n1` the inhibition was -4.36% (inactive). `CCN(CC)c1nc(NCc2nc3ccccc3[nH]2)nc(N2CCCC2CO)n1` (stereo unspecified) was tested, and the inhibition was -6.32% (inactive). With `COc1ccc(CCNc2nc(-c3ccccc3)nc3c2ncn3CCN2CCCC2=O)cc1` the inhibition was -23.4% (inactive). For `O=C(NC1CC1)c1ccc(-c2nc(C(=O)NCc3cccc(C(F)(F)F)c3)cs2)cc1`, the inhibition was -7.56% (inactive). With `Cc1[nH]ncc1-c1ccc(NC(=O)CCc2ccccc2)cc1` the inhibition was 1.62% (inactive). For `FC(F)(F)c1cccc(CNc2ncnc3nc(N4CCC(N5CCOCC5)CC4)[nH]c23)c1`, the inhibition was -8.59% (inactive). In the case of `CCN(CC)C(=O)C1CCCN(c2nc3ncnc(NCCN4CCOCC4)c3[nH]2)C1` (stereo unspecified), the inhibition is reported as 1.62% (inactive). In the case of `CC(C)[C@@H](O)C(=O)N1CCC[C@@H]1C(=O)Nc1ccc2[nH]ncc2c1`, the inhibition is reported as 4.14% (inactive). With `CC(=O)c1cccc(-c2nc3ccc(C(=O)NC4CCN(Cc5ccccc5)CC4)cc3s2)c1` the inhibition was -0.28% (inactive). `CCCNC(=O)c1csc(Nc2nc3ccccc3n2C)n1` was tested, and the inhibition was -7.28% (inactive). For `CC(C)n1cnc2c(NCc3ccccc3)nc(NC3CCC(O)CC3)nc21` (stereo unspecified), the inhibition was -16.8% (inactive). In the case of `NC(=O)c1ccc(-c2ncc(C(=O)NCCOc3ccccc3)s2)cc1`, the inhibition is reported as -1.66% (inactive). For `CCN(CC)c1nc(Nc2cc(OC)c(OC)c(OC)c2)nc(Nc2nc3ccccc3n2C)n1`, the inhibition was 3.84% (inactive). `NC(=O)c1cccc(N2CCCC2CO)n1` (stereo unspecified) was tested, and the inhibition was 1.37% (inactive). For `CC(=O)c1cccc(-c2ccc(C(=O)Nc3ccccc3)s2)c1`, the inhibition was -3.18% (inactive). In the case of `Nc1nc(NCc2nc3ccccc3[nH]2)cc(N2CCN(Cc3ccc4c(c3)OCO4)CC2)n1`, the inhibition is reported as 1.22% (inactive). In the case of `Cc1nn(C)c(C)c1-c1nc(NCCc2ccc(O)cc2)c2ncn(CCN3CCCC3=O)c2n1`, the inhibition is reported as -10.9% (inactive). `Cc1ccc(C(=O)N2CCCC(Nc3cccc4cncc(C)c34)C2)cc1F` (stereo unspecified) was tested, and the inhibition was -24.3% (inactive). With `c1ccc(OCCNc2cc(-c3ccccc3)ncn2)cc1` the inhibition was -16.6% (inactive). For `c1cnc(Nc2nc(NCc3cccnc3)c3ncn(C4CCCCC4)c3n2)nc1`, the inhibition was 5.63% (inactive). With `COc1cc(Nc2ncnc3c2nc(N2CCN(Cc4ccc5c(c4)OCO5)CC2)n3C(C)C)cc(OC)c1OC` the inhibition was 10.6% (inactive). `FC(F)(F)c1cccc(CNc2ncnc3nc(Nc4ccncn4)[nH]c23)c1` was tested, and the inhibition was 14.3% (inactive). For `COc1ccc(-c2cccc(C(=O)Nc3ccccc3)n2)cn1`, the inhibition was -3.52% (inactive). In the case of `c1ccc(-c2ncn[nH]2)c(Nc2ccnc(Nc3ccc(N4CCOCC4)cc3)c2)c1`, the inhibition is reported as 37% (active). With `CC(=O)Nc1ccc(NC(=O)c2csc(N3CCC(N4CCOCC4)CC3)n2)cc1` the inhibition was 14.1% (inactive). For `O=C(NCCOc1ccccc1)c1cnc(Nc2cccnc2)s1`, the inhibition was 4.63% (inactive). For `COc1cc(Nc2nc(N3CCc4ccccc4C3)nc3c2ncn3-c2ccsc2)cc(OC)c1OC`, the inhibition was 6.46% (inactive). `c1ccc(Nc2nccc(Nc3ccc(N4CCOCC4)cc3)n2)cc1` was tested, and the inhibition was 25.1% (inactive). For `COc1cc(Nc2cc(C(=O)NCc3ccccc3)ccn2)cc(OC)c1OC`, the inhibition was 2.85% (inactive). With `CCCNc1ncnc2c1nc(N1CCN(c3ccccn3)CC1)n2C(C)C` the inhibition was -14.9% (inactive). `CN(C)c1cccc(Nc2nccc(Nc3ccccc3)n2)c1` was tested, and the inhibition was 13% (inactive). With `Nc1nc(NCCCN2CCCC2=O)cc(Nc2cnccn2)n1` the inhibition was 0.26% (inactive). With `c1cnc(Nc2nc(NC3CC3)c3[nH]cnc3n2)cn1` the inhibition was -8.13% (inactive). With `Cc1cc(NCCO)nc(Nc2nccc3ccccc23)n1` the inhibition was -10.4% (inactive). For `Cc1cnc(Nc2ccc(N3CCOCC3)cc2)nc1NCc1cccc(C(F)(F)F)c1`, the inhibition was 41.4% (active). In the case of `O=C(Nc1ccc(N2CCOCC2)cc1)c1cccc(N2CCC(N3CCOCC3)CC2)n1`, the inhibition is reported as 13.2% (inactive). In the case of `CC(=O)Nc1ccc(Nc2ccnc(N3CCC(N4CCOCC4)CC3)n2)cc1`, the inhibition is reported as -0.1% (inactive). With `FC(F)(F)c1cnc(Nc2ccc(N3CCOCC3)cc2)cc1-n1ncc2ccccc21` the inhibition was -0.62% (inactive). In the case of `CC(=O)Nc1ccc(Nc2ncnc3c2nc(NCCN2CCOCC2)n3C(C)C)cc1`, the inhibition is reported as -3.14% (inactive). With `COc1cc2nc(N3CCN(c4ccccn4)CC3)nc(NCc3nc4ccccc4[nH]3)c2cc1OC` the inhibition was -8.78% (inactive). With `O=C(Nc1cccc(Cl)c1N1CCC(N2CCCCC2)CC1)c1ccc(Br)o1` the inhibition was 9.68% (inactive). `O=C(NCCN1CCOCC1)c1cccc(-n2ncc3cc(Nc4ccccc4F)ccc32)n1` was tested, and the inhibition was -7.35% (inactive). `CC(C)n1c(N2CCOCC2)nc2c(Nc3ccc(Oc4ccccc4)cc3)ncnc21` was tested, and the inhibition was -3.94% (inactive). `COc1ccc(CCNc2ncnc3nc(-c4ccc(C(N)=O)cc4)[nH]c23)cc1` was tested, and the inhibition was -0.94% (inactive). In the case of `O=C(NC1CC1)c1ccc(-c2nc(NC3CC3)c3ncn(C4CCCCC4)c3n2)cc1`, the inhibition is reported as -4.59% (inactive). In the case of `Cc1cc(Nc2ccc3c(c2)OCO3)nc(Nc2cccc(N(C)C)c2)n1`, the inhibition is reported as 62.2% (active). With `COc1ccc(-c2nc(Nc3cc(OC)c(OC)c(OC)c3)c3ncn(C(C)C)c3n2)cc1` the inhibition was 9.01% (inactive). In the case of `CC(C)n1c(Nc2ccccc2)nc2c(NCc3cccc(C(F)(F)F)c3)ncnc21`, the inhibition is reported as -21.3% (inactive). `COc1cc(NC(=O)c2cnc(-c3ccccc3)s2)cc(OC)c1OC` was tested, and the inhibition was 15% (inactive). In the case of `O=C(Cc1cccc(Br)c1)Nc1cnn(-c2cccc(C(=O)Nc3ccc(N4CCOCC4)cc3)c2)c1`, the inhibition is reported as -2.11% (inactive). `CC(C)C[C@H](O)C(=O)NC1CCC(Nc2ccc3[nH]ncc3c2)CC1` (stereo partly specified) was tested, and the inhibition was -17% (inactive). For `CN(C)CCCNC(=O)c1ccc2c(c1)CC(c1nc3ccc(-c4ccnc(N)n4)cc3[nH]1)CO2` (stereo unspecified), the inhibition was 12.4% (inactive). In the case of `Nc1nc(Nc2ccc(N3CCOCC3)cc2)cc(-c2ccc3[nH]ccc3c2)n1`, the inhibition is reported as 41.8% (active). In the case of `Nc1cccc(-c2cncc(C(=O)NCCOc3ccccc3)c2)c1`, the inhibition is reported as 1.06% (inactive). With `Cc1cnc(Nc2cnccn2)nc1NCc1cccnc1` the inhibition was -9.12% (inactive). For `Fc1cnc(Nc2ccc(N3CCNCC3)cc2)cc1-n1cnc(Nc2ccccc2)n1`, the inhibition was 56.6% (active). For `CC(C)n1cnc2c(NC3CCN(Cc4ccccc4)CC3)nc(NC3CCN(Cc4ccccc4)CC3)nc21`, the inhibition was 8.61% (inactive). `c1nc(Nc2ccc(N3CCOCC3)cc2)cc(N2CCOCC2)n1` was tested, and the inhibition was 3.52% (inactive). With `Nc1nc(N2CCN(c3ccccn3)CC2)nc2c1ncn2-c1ccsc1` the inhibition was 1.87% (inactive). `CNC(=O)c1cc(F)ccc1Nc1cc(Nc2ccc3nc[nH]c3c2)ncc1C(F)(F)F` was tested, and the inhibition was -2.41% (inactive). In the case of `COc1cc2nc(NCc3cccnc3)nc(NCCN3CCOCC3)c2cc1OC`, the inhibition is reported as -7.09% (inactive). In the case of `c1ccc(CN2CCC(Nc3nc(Nc4ccc(N5CCOCC5)cc4)c4ncn(C5CCCCC5)c4n3)CC2)cc1`, the inhibition is reported as 22.4% (inactive). `CCN(CC)C(=O)C1CCCN(c2nc(NCc3cccc(C(F)(F)F)c3)c3cc(OC)c(OC)cc3n2)C1` (stereo unspecified) was tested, and the inhibition was 3.43% (inactive). In the case of `Nc1nc(NCCO)cc(N2CCOCC2)n1`, the inhibition is reported as -6.61% (inactive). `COc1ccc(CCNC(=O)c2cccc(-c3ccc(C(N)=O)cc3)n2)cc1` was tested, and the inhibition was 0.41% (inactive). For `COc1cc(Nc2nc(C)cc(N)n2)cc(OC)c1OC`, the inhibition was -5.08% (inactive). For `CCN(CC)c1nc(NCCCN2CCCC2=O)nc(N2CCC(N3CCOCC3)CC2)n1`, the inhibition was 2.42% (inactive). With `CCN(CC)C(=O)C1CCCN(c2nc(Nc3ccc(NC(C)=O)cc3)c3ncn(C4CCCCC4)c3n2)C1` (stereo unspecified) the inhibition was -11% (inactive). For `CCNc1nc(NCCOc2ccccc2)c2ncn(Cc3ccc(C(F)(F)F)cc3)c2n1`, the inhibition was -5.64% (inactive). In the case of `O=C(NCc1nc2ccncc2[nH]1)c1c(F)cccc1F`, the inhibition is reported as -12.1% (inactive). With `NC(=O)c1ccc(-c2nc(NCCO)c3ncn(-c4ccsc4)c3n2)cc1` the inhibition was 0.26% (inactive). In the case of `CC(=O)Nc1ccc(NC(=O)c2csc(-c3c(C)nn(C)c3C)n2)cc1`, the inhibition is reported as 11% (inactive). For `COc1ccc2c(c1)C[C@H](C(=O)Nc1ccc(-c3cn[nH]c3)cc1N(C)CCN(C)C)NC2`, the inhibition was 5.32% (inactive). For `FC(F)(F)c1cccc(CNc2nc(N3CCN(c4ccccn4)CC3)nc3c2ncn3-c2ccsc2)c1`, the inhibition was 40.9% (active). `Cc1cc(Nc2ccccc2)nc(NCc2cccnc2)n1` was tested, and the inhibition was -4.25% (inactive). `COc1cc2nc(NCc3ccc4c(c3)OCO4)nc(Nc3ccc(NC(C)=O)cc3)c2cc1OC` was tested, and the inhibition was 18.8% (inactive). `CCN(CC)CCNC(=O)c1ccc(Nc2cc(Nc3ccccc3C(=O)NC)c(C(F)(F)F)cn2)c(C)c1` was tested, and the inhibition was -5.11% (inactive). In the case of `O=C(NC1CC1)c1ccc(-c2ccc(C(=O)NCc3cccc(C(F)(F)F)c3)s2)cc1`, the inhibition is reported as 4.99% (inactive). For `O=C(NCCN1CCOCC1)c1ccc2nc(N3CCCC3CO)sc2c1` (stereo unspecified), the inhibition was 3.28% (inactive). `COc1ccc(CNc2nc(-c3cccc(OC(F)(F)F)c3)nc3c2ncn3C(C)C)cc1` was tested, and the inhibition was -11.1% (inactive).
